Laboratory results from PubChem BioAssay (NCATS).
Inconclusive results are not listed. Calls of active or inactive are those of the source. Calls follow the shape of the dose curve; as a rule, active = well fitted inhibition curve with a large enough effect; inconclusive = small, poorly fitted or top-dose-only effect; inactive = flat fitted curve, though single readings scatter.

Experiments:
Assay in all cases: qHTS profiling for inhibitors of Plasmodium falciparum proliferation (AID 504749); also: nearly all actives have a fitted effect of over 60% in size
Details in all cases: P. falciparum in erythrocytes, SYBR Green DNA, 72 h; series mostly up to 28.7 µM
[1] = test system: CP262
Procedure, shortened: (§1)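 Readout was DNA-dye fluorescence from lysed cultures, ex 485/em 535 nm. Parasitized red cells had grown 72 h with compound; data scaled between 0.29 uM artemisinin and DMSO wells and corrected using vehicle-only plates.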

[2] = test system: CP265
Procedure, shortened: as §1

[3] = test system: CP266
Procedure, shortened: as §1

[4] = test system: CP268
Procedure, shortened: as §1

[5] = test system: CP269
Procedure, shortened: as §1

[6] = test system: CP286
Procedure, shortened: as §1

[7] = test system: CP291
Procedure, shortened: as §1

[8] = test system: CP297
Procedure, shortened: as §1

[9] = test system: CP305
Procedure, shortened: as §1

[10] = test system: CP315
Procedure, shortened: as §1

[11] = test system: CP325
Procedure, shortened: as §1

[12] = test system: CP329
Procedure, shortened: as §1

[13] = test system: CP335
Procedure, shortened: as §1

[14] = test system: DFO2036
Procedure, shortened: as §1

[15] = test system: DIV14
Procedure, shortened: as §1

[16] = test system: DIV17
Procedure, shortened: as §1

[17] = test system: DIV30
Procedure, shortened: as §1

[18] = test system: Dd2
Procedure, shortened: as §1

[19] = test system: ECU
Procedure, shortened: as §1

[20] = test system: FAB9
Procedure, shortened: as §1

[21] = test system: GB4
Procedure, shortened: as §1

[22] = test system: HB3
Procedure, shortened: as §1

[23] = test system: ICS
Procedure, shortened: as §1

[24] = test system: N140
Procedure, shortened: as §1

[25] = test system: P93_24
Procedure, shortened: as §1

[26] = test system: P94_40
Procedure, shortened: as §1

[27] = test system: PAD
Procedure, shortened: as §1

[28] = test system: PC15
Procedure, shortened: as §1

[29] = test system: PC26
Procedure, shortened: as §1

[30] = test system: PC49
Procedure, shortened: as §1

[31] = test system: SC27B
Procedure, shortened: as §1

[32] = test system: TAB109
Procedure, shortened: as §1

[33] = test system: TAB113
Procedure, shortened: as §1

[34] = test system: TAB165
Procedure, shortened: as §1

[35] = test system: W2
Procedure, shortened: as §1

Measured: Potency
Potency is read from the fitted curve at half-maximal effect.

CC(C)C[C@@H](NC(=O)[C@H](Cc1ccccc1)NC(=O)c1cnccn1)B(O)O
active: [1] 95.3 nM | [2] 112 nM | [3] 169 nM | [4] 95.3 nM | [5] 135 nM | [6] 63.1 nM | [7] 135 nM | [8] 269 nM | [9] 675 nM | [10] 190 nM | [11] 135 nM | [12] 95.3 nM | [13] 95.3 nM | [14] 100 nM | [15] 426 nM | [16] 301 nM | [17] 190 nM | [18] 100 nM | [19] 126 nM | [20] 141 nM | [21] 107 nM | [22] 79.4 nM | [23] 44.7 nM | [24] 70.8 nM | [25] 79.4 nM | [26] 112 nM | [27] 112 nM | [28] 79.4 nM | [29] 213 nM | [30] 141 nM | [31] 100 nM | [32] 35.5 nM | [33] 100 nM | [34] 112 nM | [35] 75.7 nM
